The record followed here is PMC7862700, “An all-to-all approach to the identification of sequence-specific readers for epigenetic DNA modifications on cytosine”.

What all share (assay): DAPPL (digital affinity profiling via proximity ligation, sequencing); 10 mM Tris-HCl pH 7.5, 50 mM NaCl, 1 mM DTT, 4% glycerol, room temperature, 30 min; GST-TFs on glutathione beads, 16-mer random dsDNA library, 0.1% formaldehyde crosslink after washing; high values mean tight binding
In assay [1] the target is T1, FEV (Homo sapiens, UniProt Q99581 1-238).
T1 sequence: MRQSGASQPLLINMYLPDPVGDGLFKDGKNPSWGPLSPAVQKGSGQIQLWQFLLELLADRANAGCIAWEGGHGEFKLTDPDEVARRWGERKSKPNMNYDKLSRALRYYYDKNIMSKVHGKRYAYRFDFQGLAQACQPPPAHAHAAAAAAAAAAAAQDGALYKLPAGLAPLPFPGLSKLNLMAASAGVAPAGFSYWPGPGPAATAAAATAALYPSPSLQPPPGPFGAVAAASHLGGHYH
Particulars: protein: recombinant; tags: N-terminal GST; dsDNA, one strand shown. The procedure, abridged: (§1)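 Yeast served to express human transcription factors as GST fusions, which were then captured on glutathione beads and labelled with DNA barcodes. Pooled with a tag-only sample, they were incubated with 200 nmole of a 16-mer random double-stranded DNA library for 30 min at room temperature in Tris/NaCl/DTT/glycerol buffer, washed, crosslinked with 0.1% formaldehyde, ligated by proximity, amplified by PCR and sequenced. Dividing each hexamer's read frequency for a factor by its frequency for the tag-only sample gives the binding signal.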

Assay [2] has as its target ETV5 (Homo sapiens, UniProt P41161 1-510). Conditions: protein: recombinant; tags: N-terminal GST; dsDNA, one strand shown. The method, boiled down: as §1
For assay [3], the target named is HSF1 (Homo sapiens, UniProt Q00613 1-529). Particulars: protein: recombinant; tags: N-terminal GST; chain copies: 3; dsDNA, one strand shown. The procedure, abridged:
as §1

For assay [4], the target named is T2, SPIC (Homo sapiens, UniProt Q8N5J4 1-248).
T2 sequence: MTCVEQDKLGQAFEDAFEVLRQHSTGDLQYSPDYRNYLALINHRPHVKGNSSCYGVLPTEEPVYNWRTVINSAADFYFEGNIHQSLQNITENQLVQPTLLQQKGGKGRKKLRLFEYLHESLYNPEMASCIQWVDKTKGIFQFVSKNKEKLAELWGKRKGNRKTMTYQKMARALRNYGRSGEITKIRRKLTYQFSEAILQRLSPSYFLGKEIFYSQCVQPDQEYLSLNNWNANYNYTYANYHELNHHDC
Particulars: protein: recombinant; tags: N-terminal GST; dsDNA, one strand shown. The method, boiled down: as §1

The target in assay [5] is ELF4 (Homo sapiens, UniProt Q99607 1-663). Particulars: protein: recombinant; tags: N-terminal GST; dsDNA, one strand shown. The procedure, abridged:
as §1

Assay [6] deals with T3, ELK4 (Homo sapiens, UniProt P28324-2 1-405).
T3 sequence: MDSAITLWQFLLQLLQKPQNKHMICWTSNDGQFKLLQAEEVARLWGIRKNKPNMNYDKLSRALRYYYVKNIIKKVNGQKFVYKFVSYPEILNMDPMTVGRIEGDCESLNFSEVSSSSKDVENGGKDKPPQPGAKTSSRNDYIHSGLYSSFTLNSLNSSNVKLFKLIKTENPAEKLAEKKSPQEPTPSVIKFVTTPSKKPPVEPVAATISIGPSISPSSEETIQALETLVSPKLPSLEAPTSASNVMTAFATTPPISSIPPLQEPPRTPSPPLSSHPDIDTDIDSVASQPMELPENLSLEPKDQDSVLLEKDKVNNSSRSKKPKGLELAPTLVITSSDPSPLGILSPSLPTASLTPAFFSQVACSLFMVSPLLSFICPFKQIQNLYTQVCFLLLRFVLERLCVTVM
Conditions: protein: recombinant; tags: N-terminal GST; dsDNA, one strand shown. The procedure, abridged:
as §1

In assay [7] the target is T4, ETV2 (Homo sapiens, UniProt O00321 1-342).
T4 sequence: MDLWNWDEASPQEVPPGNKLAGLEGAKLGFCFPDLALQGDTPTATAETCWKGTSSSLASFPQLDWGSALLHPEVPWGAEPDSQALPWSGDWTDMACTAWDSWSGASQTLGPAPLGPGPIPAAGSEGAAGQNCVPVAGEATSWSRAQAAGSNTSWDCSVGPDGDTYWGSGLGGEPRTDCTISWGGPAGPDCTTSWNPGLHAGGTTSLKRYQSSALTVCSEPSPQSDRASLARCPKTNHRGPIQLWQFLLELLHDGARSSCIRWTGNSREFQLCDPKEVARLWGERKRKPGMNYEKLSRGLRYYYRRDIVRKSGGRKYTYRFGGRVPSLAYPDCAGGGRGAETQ
Conditions: protein: recombinant; tags: N-terminal GST; dsDNA, one strand shown. The procedure, abridged:
as §1

In assay [8] the target is T5, ELF3 (Homo sapiens, UniProt P78545 1-371).
T5 sequence: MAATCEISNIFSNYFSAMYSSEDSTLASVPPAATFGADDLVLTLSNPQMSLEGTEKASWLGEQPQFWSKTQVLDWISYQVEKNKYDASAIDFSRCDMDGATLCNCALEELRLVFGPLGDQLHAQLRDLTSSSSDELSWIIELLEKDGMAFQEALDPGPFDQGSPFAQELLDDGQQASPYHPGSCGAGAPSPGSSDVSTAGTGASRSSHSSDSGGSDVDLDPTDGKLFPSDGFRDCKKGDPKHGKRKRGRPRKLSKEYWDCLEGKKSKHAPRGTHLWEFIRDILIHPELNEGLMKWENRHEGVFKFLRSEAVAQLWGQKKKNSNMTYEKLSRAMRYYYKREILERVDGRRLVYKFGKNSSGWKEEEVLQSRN
Conditions: protein: recombinant; tags: N-terminal GST; dsDNA, one strand shown. The procedure, abridged:
as §1

Assay [9] concerns the target CRX (Homo sapiens, UniProt O43186 1-299). Conditions: protein: recombinant; tags: N-terminal GST; dsDNA, one strand shown. The method, boiled down:
as §1

Assay [10] deals with ETV1 (Homo sapiens, UniProt P50549 1-477). Particulars: protein: recombinant; tags: N-terminal GST; dsDNA, one strand shown. The procedure, abridged: as §1
The target in assay [11] is T6, ERF (Homo sapiens, UniProt P50548 1-548).
T6 sequence: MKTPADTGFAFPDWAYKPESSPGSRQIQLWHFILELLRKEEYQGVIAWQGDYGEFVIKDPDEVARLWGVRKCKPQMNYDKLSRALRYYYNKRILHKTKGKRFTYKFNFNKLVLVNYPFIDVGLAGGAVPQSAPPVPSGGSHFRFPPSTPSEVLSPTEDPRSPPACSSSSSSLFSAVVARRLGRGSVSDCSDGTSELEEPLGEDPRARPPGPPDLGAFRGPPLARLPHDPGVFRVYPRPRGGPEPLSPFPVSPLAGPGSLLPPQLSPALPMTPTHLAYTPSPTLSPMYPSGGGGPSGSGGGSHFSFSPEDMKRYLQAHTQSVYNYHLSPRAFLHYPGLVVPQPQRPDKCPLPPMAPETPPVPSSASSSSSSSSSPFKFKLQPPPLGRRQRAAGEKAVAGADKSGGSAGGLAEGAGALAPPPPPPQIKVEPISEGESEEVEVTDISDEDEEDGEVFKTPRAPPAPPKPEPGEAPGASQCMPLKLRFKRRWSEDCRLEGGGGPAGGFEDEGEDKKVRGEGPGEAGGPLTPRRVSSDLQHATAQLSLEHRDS
Conditions: protein: recombinant; tags: N-terminal GST; dsDNA, one strand shown. The procedure, abridged:
as §1

Assay [12] has as its target T7, ETV3L (Homo sapiens, UniProt Q6ZN32 1-361).
T7 sequence: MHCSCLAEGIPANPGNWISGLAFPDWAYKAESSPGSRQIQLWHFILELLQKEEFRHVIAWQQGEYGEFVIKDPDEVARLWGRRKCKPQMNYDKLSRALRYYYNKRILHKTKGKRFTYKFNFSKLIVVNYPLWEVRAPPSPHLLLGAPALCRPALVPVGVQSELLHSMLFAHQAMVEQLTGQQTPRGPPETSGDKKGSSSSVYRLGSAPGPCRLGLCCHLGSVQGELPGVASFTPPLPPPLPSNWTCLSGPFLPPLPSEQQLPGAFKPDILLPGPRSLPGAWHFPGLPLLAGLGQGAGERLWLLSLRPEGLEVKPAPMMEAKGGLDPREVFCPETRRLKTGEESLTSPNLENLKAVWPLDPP
Conditions: protein: recombinant; tags: N-terminal GST; dsDNA, one strand shown. The method, boiled down:
as §1

The target in assay [13] is T8, ETS2 (Homo sapiens, UniProt P15036 1-469).
T8 sequence: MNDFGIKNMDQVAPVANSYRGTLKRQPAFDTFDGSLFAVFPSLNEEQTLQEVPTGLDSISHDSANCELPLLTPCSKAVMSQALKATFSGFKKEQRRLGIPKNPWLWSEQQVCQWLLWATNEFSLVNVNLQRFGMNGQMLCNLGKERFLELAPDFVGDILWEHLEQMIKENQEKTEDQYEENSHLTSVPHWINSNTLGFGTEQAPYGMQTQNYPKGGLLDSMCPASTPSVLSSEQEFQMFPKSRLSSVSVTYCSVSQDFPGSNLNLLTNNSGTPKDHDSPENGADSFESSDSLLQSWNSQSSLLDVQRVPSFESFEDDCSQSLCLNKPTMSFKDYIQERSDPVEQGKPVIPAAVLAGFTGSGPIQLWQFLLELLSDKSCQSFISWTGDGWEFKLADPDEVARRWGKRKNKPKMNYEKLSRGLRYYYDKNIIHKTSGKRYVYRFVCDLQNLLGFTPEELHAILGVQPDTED
Conditions: protein: recombinant; tags: N-terminal GST; dsDNA, one strand shown. The method, boiled down: as §1

Assay [14] has as its target T9, SPDEF (Homo sapiens, UniProt O95238 1-335).
T9 sequence: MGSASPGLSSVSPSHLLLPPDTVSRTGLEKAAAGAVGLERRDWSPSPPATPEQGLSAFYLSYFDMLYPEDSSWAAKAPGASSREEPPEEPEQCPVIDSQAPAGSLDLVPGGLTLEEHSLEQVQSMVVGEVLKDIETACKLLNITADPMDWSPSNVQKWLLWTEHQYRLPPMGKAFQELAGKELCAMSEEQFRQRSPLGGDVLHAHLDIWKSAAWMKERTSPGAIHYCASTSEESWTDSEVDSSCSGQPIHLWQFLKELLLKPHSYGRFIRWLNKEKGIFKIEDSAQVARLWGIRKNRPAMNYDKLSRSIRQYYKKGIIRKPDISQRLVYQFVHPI
Particulars: protein: recombinant; tags: N-terminal GST; dsDNA, one strand shown. The method, boiled down: as §1

Assay [15] addresses T10, ETV7 (Homo sapiens, UniProt Q9Y603 1-341).
T10 sequence: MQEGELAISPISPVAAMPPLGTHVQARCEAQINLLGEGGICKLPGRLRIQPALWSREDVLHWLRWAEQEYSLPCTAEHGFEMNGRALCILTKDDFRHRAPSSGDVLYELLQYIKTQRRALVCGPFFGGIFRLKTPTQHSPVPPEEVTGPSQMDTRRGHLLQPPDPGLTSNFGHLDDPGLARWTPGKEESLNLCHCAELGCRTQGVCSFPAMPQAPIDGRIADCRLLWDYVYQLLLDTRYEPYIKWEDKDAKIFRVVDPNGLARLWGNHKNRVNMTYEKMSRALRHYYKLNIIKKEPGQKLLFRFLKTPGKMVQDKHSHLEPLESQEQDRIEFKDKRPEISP
Particulars: protein: recombinant; tags: N-terminal GST; dsDNA, one strand shown. The procedure, abridged:
as §1

The target of assay [16] is T11, ELF5 (Homo sapiens, UniProt Q9UKW6-2 1-255).
T11 sequence: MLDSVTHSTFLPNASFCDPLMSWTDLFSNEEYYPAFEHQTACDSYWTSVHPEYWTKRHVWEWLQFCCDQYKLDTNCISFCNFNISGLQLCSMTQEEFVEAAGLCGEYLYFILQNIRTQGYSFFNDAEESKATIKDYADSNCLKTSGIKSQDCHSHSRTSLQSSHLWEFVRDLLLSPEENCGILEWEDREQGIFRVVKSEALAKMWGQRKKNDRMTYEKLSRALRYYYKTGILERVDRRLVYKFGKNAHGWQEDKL
Particulars: protein: recombinant; tags: N-terminal GST; dsDNA, one strand shown. The procedure, abridged: as §1

Assay [17] concerns the target T12, ETV3 (Homo sapiens, UniProt P41162-2 1-143).
T12 sequence: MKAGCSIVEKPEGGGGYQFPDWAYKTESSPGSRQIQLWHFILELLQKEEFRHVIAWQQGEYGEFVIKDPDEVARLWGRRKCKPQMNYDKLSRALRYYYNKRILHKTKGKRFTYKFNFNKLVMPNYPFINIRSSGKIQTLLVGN
Particulars: protein: recombinant; tags: N-terminal GST; dsDNA, one strand shown. The method, boiled down:
as §1

Assay [18] has as its target ETV6 (Homo sapiens, UniProt P41212 1-452). Conditions: protein: recombinant; tags: N-terminal GST; dsDNA, one strand shown. The method, boiled down:
as §1

ETV5, sequence (P41161 whole entry): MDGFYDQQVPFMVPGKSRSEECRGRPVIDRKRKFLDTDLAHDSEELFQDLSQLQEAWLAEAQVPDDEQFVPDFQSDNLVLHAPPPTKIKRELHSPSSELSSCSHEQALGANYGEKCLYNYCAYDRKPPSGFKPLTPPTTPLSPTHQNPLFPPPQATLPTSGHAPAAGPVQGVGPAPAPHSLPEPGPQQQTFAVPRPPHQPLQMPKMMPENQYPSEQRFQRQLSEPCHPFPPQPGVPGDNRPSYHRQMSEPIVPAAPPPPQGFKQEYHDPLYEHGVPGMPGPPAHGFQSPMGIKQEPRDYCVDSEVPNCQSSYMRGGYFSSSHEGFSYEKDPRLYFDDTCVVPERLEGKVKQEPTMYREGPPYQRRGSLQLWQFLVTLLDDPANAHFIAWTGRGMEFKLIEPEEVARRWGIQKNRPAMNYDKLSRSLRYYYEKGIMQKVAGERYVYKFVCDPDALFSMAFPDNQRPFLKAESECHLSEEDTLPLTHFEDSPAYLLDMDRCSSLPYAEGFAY
ETV1, sequence (P50549 whole entry): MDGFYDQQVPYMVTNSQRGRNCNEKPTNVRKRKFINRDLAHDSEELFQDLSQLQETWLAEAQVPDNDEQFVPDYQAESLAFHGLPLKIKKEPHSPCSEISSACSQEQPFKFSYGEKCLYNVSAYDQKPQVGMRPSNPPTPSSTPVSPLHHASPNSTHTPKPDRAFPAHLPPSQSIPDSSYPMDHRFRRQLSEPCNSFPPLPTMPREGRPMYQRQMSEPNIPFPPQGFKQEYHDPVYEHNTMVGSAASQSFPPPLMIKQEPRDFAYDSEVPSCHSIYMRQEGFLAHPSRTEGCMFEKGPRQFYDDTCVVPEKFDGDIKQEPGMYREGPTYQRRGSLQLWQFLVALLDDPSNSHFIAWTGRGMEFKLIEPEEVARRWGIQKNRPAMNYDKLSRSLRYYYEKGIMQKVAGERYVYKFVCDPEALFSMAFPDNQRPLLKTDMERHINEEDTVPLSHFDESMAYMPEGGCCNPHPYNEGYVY
ELF4, sequence (Q99607 whole entry): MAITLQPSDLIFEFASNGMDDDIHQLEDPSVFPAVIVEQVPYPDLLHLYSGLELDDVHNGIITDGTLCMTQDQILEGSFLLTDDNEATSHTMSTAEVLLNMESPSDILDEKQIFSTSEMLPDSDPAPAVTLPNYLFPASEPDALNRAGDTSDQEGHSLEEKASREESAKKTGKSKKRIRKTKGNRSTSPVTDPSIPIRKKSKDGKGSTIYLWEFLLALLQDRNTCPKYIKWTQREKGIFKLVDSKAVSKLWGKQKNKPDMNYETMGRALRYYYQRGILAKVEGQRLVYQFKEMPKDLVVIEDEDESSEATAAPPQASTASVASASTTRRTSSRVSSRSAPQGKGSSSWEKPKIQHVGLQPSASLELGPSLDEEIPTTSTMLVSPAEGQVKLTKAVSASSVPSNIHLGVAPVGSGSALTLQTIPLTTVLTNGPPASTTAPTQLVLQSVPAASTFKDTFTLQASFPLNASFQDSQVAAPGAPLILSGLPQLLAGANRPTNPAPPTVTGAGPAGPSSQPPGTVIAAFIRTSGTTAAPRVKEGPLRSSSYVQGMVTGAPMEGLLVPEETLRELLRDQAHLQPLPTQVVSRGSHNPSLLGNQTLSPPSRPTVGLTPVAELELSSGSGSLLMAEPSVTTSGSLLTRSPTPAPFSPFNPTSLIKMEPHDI
ETV6, sequence (P41212 whole entry): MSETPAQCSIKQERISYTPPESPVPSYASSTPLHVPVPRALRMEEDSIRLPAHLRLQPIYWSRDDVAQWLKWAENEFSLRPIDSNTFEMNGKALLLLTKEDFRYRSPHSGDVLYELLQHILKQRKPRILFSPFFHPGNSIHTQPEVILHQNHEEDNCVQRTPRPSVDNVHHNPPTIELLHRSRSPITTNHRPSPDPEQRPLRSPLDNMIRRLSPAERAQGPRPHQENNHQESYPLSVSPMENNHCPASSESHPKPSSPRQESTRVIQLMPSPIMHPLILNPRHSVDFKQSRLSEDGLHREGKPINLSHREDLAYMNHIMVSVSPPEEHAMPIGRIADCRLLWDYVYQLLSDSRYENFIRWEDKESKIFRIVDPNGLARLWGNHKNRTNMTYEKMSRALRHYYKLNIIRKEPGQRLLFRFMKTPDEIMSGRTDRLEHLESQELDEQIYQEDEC
HSF1, sequence (Q00613 whole entry): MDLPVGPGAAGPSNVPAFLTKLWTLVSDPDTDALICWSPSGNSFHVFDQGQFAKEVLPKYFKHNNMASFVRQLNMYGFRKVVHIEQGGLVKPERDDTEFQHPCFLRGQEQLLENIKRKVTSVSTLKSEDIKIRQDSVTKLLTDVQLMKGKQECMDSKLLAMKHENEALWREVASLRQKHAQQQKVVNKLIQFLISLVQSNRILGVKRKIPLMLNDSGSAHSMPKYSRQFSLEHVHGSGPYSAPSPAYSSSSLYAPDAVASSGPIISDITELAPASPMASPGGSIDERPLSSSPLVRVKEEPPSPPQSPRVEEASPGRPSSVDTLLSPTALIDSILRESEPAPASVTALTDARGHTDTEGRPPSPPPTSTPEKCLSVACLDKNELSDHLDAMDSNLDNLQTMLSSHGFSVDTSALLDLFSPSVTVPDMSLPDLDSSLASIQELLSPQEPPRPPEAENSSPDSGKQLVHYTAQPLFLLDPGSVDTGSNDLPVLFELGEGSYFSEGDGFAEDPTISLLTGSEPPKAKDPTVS
CRX, sequence (O43186 whole entry): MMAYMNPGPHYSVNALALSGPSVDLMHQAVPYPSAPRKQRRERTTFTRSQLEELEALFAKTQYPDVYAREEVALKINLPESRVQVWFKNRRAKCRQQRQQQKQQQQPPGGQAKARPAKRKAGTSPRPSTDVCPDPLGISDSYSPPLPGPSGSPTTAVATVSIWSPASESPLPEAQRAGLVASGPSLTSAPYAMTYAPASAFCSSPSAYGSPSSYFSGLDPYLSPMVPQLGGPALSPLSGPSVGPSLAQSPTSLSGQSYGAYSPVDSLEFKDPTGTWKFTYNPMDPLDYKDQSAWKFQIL

Take AAACGC: the binding signal is 1.21 fold enrichment (6-mer frequency, TF over GST control) in assay [1]; 1.28 fold enrichment (6-mer frequency, TF over GST control) in assay [2]; 1.05 fold enrichment (6-mer frequency, TF over GST control) in [3]; 1.29 fold enrichment (6-mer frequency, TF over GST control) in [4]; 1.2 fold enrichment (6-mer frequency, TF over GST control) in assay [5]; 1.27 fold enrichment (6-mer frequency, TF over GST control) in assay [6]. In addition, the binding signal was 1.38 fold enrichment (6-mer frequency, TF over GST control) in [7]; 1.21 fold enrichment (6-mer frequency, TF over GST control) in assay [8]; 1.04 fold enrichment (6-mer frequency, TF over GST control) in [9]; 1.31 fold enrichment (6-mer frequency, TF over GST control) in assay [10]; 1.24 fold enrichment (6-mer frequency, TF over GST control) in assay [11]; 1.18 fold enrichment (6-mer frequency, TF over GST control) in assay [12]. In addition, the binding signal is 1.22 fold enrichment (6-mer frequency, TF over GST control) in assay [13]; 1.24 fold enrichment (6-mer frequency, TF over GST control) in [14]; 1.17 fold enrichment (6-mer frequency, TF over GST control) in assay [15]; 1.33 fold enrichment (6-mer frequency, TF over GST control) in assay [16]; 1.3 fold enrichment (6-mer frequency, TF over GST control) in [17]; 1.35 fold enrichment (6-mer frequency, TF over GST control) in [18].
